PubChem BioAssay (NCI)
Compounds without any hit were thinned out: in the full panel of roughly 83,000, 20% have a hit.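 Plates (96-well) were seeded with cells, treated with compound at one concentration, and incubated for 48 hours before percent growth was determined.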 Unmarked numbers belong to inactive results. Calls of active or inactive are those of the source. The calls were made as follows: active = growth percent below 10; inactive = the rest.

Each molecule was assayed on SK-MEL-2 melanoma (assay: NCI-60 one-dose screen, 48 h (100 = growth as untreated, 0 = no growth, -100 = all killed)). Settings: 10 µM unless noted.
`COc1cc(CNS(=O)(=O)c2ccc(C)cc2)ccc1OCc1cn(-c2ccc(Br)cc2)nn1` gave a growth of 104%. `Cc1ccc(Cl)cc1Nc1nc(C(F)(F)F)ccc1C(=O)N/N=C/c1cccnc1` was tested, and the growth was -5.85% (active). For `COc1cc2c(c(OC)c1OC)-c1ccc(OC)c(=O)cc1[C@@H](NC(=O)CCl)CC2`, the growth was 41.1%. For `Fc1ccc(Nc2nc3nonc3nc2Nc2ccc(I)cc2)cc1`, the growth was -39.7% (active). In the case of `CO[C@H]1/C=C(/C)CCC[C@H](C)[C@H](O)[C@@H](C)C(=O)C(C)(C)[C@@H](O)CC(=O)O[C@@H]1/C(C)=C/c1csc(C)n1`, the growth is reported as -5.73% (active). `COCCn1c(-c2csc(-c3cn(C)c4ccc(OC)cc34)n2)cc2cccnc21` gave a growth of 54%. In the case of `CCNc1nc(-c2ccc(Cl)c(OC)c2)c(-c2ccnc(NCCCNS(=O)(=O)c3ccc(Cl)cc3)n2)s1`, the growth is reported as -27.1% (active). For `O=C1COCCN1c1ccc(Nc2nc(Cl)nc(OCc3cn(Cc4ccccc4)nn3)n2)cc1`, the growth was 85.6%. `N#Cc1c(-c2ccc(Cl)cc2)nc(SCC(=O)NC2=NN=C(c3ccccc3)CS2)[nH]c1=O` gave a growth of 82.9%. In the case of `Cc1cc2c(O)c(-c3cccc(Cl)c3)c3sc(=O)oc3c2cc1C`, the growth is reported as 37.8%. With `CC1=C(CCC(C)N(C)Cc2ccc(OCCCN3CCCC3)cc2)C(C)(C)CCC1` (stereo unspecified) the growth was -55.2% (active). In the case of `N#Cc1cccc(-c2c(-c3ccc4ccccc4c3)oc3ccccc3c2=O)c1`, the growth is reported as 59.1%. In the case of `Cc1nc2sc(C(=O)Nc3ccccc3)c(N)c2cc1C(=O)c1ccccc1`, the growth is reported as 49.9%. `O=C(O)CNC1=C(Cl)C(=O)c2ccccc2C1=O` was tested, and the growth was 100%. Work on `CCCCCC(=O)OCC(=O)O[C@@H]1C[C@]2(C(C)C)O[C@@]1(C)[C@@H]1CC[C@@H](C)[C@H]1[C@@H]2OC(=O)/C=C/c1ccccc1` yielded a growth of 94%. In the case of `CN1C(=O)/C(=C/c2ccc(C(=O)Nc3ncc(Cc4ccc(Cl)cc4)s3)cc2)SC1=S`, the growth is reported as 75.6%. `C#CCOc1ccc2ncnc(Nc3cccc(NC(=O)C=C)c3)c2c1` was tested, and the growth was 70.8%. `CN(CCOc1ccc(C#N)cc1)CCOc1ccc(C#N)cc1` gave a growth of 66.9%. For `CCOC(=O)c1c(NC(=O)c2ccc(C(C)C)cc2)sc2c(CN(C)C)c(O)ccc12`, the growth was 88.3%. In the case of `COC(=O)c1c2c(c[n+]([O-])c1C)C(=O)C(NCc1ccccc1)=CC2=O`, the growth is reported as -44.4% (active). Work on `Nc1ncnc2c1N=C(c1ccc3c(c1)OCO3)CC(c1ccc([N+](=O)[O-])cc1)N2` (stereo unspecified) yielded a growth of 60.8%. `N#C/C(=C/c1ccc([N+](=O)[O-])cc1)n1nnc2cc(F)c(F)cc21` showed a growth of 75.6%. In the case of `CCN1CCN(c2cc(C(=O)Nc3nc(-c4cc(OC)c(OC)c(OC)c4)cs3)cc(C(F)(F)F)c2)CC1`, the growth is reported as 81.4%. With `CN1CCN(c2ccc(C(=O)Nc3cccc(C#Cc4cccc5[nH]nc(N)c45)c3)cc2C(F)(F)F)CC1` the growth was 27.7%. Work on `CN1CCN(c2ccc(NC(=O)c3cncnc3Nc3ccc(OCc4ccccn4)c(Cl)c3)cc2)CC1` yielded a growth of 21.6%. In the case of `c1ccc(CNc2c3ccccc3nc3ccccc23)cc1`, the growth is reported as 60.8%. In the case of `C/C(=N\NC(=O)c1ccccc1O)c1cccc(/C(C)=N/NC(=O)c2ccccc2O)n1`, the growth is reported as 95.2%. For `N#Cc1c(NC(=O)c2ccccc2)sc2c1CCC(=O)C2`, the growth was 13.6%. Work on `CCO/C=N/C1=C(C#N)C(c2ccc(OC)cc2)c2sc3c(F)cccc3c2O1` (stereo unspecified) yielded a growth of 33.3%. With `O=C(CI)NC1Oc2ccccc2-c2oc(=O)c(-c3ccccc3)cc21` (stereo unspecified) the growth was -16.4% (active). With `Brc1ccc2[nH]cc(-c3nonc3-c3c[nH]c4ccccc34)c2c1` the growth was 54%. `Fc1ccc2[nH]cc(-c3nonc3-c3c[nH]c4ccc(Br)cc34)c2c1` was tested, and the growth was 27%. `N#CC1C=CN(CC(N)=O)c2ccc3cccnc3c21` (stereo unspecified) was tested, and the growth was 116%. `CCOC(=O)CSc1ncnc2c1c(-c1ccccc1)c(-c1ccccc1)n2-c1ccc(C)cc1` gave a growth of 82.4%. For `O=C(Cn1c2c(c3ccccc31)CCCC2)Nc1ccc(-c2nc3ccccc3s2)cc1`, the growth was 98.6%. Molecule `CC(C)=CCC[C@](C)(O)[C@H]1CC[C@]2(C)[C@@H]1CC[C@@H]1[C@@]3(C)Cc4nccnc4C(C)(C)[C@@H]3CC[C@]12C` has a growth of 82.7%.
